Data reported in PMC5540273 (PLoS ONE, 2017).

How the values were obtained:
Conditions in all cases: concentration: 1 μM, replicates: in singlicate; n = 1
PRKD3 = system: PRKD3
PRKG1 = system: PRKG1
PRKG2 = system: PRKG2
PRKR = system: T1, PRKR
T1 construct: gene EIF2AK2

PRKX = system: PRKX
PRP4 = system: PRP4
PYK2 = system: T2, PYK2
T2 construct: gene PTK2B

QSK = system: QSK
RAF1 = system: RAF1
RET = system: RET
RIOK1 = system: RIOK1
RIOK2 = system: RIOK2
RIOK3 = system: RIOK3
RIPK1 = system: RIPK1
RIPK2 = system: RIPK2
RIPK4 = system: RIPK4
RIPK5 = system: RIPK5
ROCK1 = system: ROCK1
ROCK2 = system: ROCK2
ROS1 = system: ROS1
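Further: KINOMEscan kinase panel screen.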

Row | SMILES | %Inh (PRKD3) | %Inh (PRKG1) | %Inh (PRKG2) | %Inh (PRKR) | %Inh (PRKX) | %Inh (PRP4) | %Inh (PYK2) | %Inh (QSK) | %Inh (RAF1) | %Inh (RET) | %Inh (RIOK1) | %Inh (RIOK2) | %Inh (RIOK3) | %Inh (RIPK1) | %Inh (RIPK2) | %Inh (RIPK4) | %Inh (RIPK5) | %Inh (ROCK1) | %Inh (ROCK2) | %Inh (ROS1)
1 | Nc1ncc(-c2cccnc2)c2scc(-c3ccc4c(c3)CCN4C(=O)Cc3ccccc3)c12 [GSK683281] | 18% | 12% | 25% | 5% | 23% | 0% | 35% | 18% | 11% | 21% | 35% | 96.6% | 22% | 100% | 82% | 16% | 20% | 0% | 6% | 27%
2 | CSc1cccc2c(-c3ccncn3)c(-c3ccc(F)cc3)nn12 [GW514786] | 100% | 17% | 0% | 0% | 16% | 19% | 0% | 14% | 4% | 29% | 45% | 0% | 21% | 0% | 43% | 0% | 19% | 13% | 19% | 0%
3 | COc1ccc(Nc2nccc(N3CCC(NC(=O)Nc4cccc(OC)c4)C3)n2)cc1 (stereo not shown) [GSK1379742] | 0% | 0% | 0% | 0% | 15% | 12% | 5% | 6% | 3% | 7% | 34% | 4% | 25% | 0% | 0% | 0% | 0% | 0% | 2% | 13%
4 | COc1ccc(Nc2nccc(NCCNC(=O)c3cc4ccccc4s3)n2)cc1 [GSK1379896] | 0% | 0% | 0% | 0% | 16% | 17% | 0% | 2% | 9% | 25% | 19% | 0% | 0% | 0% | 12% | 0% | 7% | 13% | 28% | 9%
5 | CC(=O)Nc1nc2cnc(Nc3cc(NC(=O)c4cccc(C5(C#N)CC5)c4Cl)ccc3C)nc2s1 | 0% | 0% | 0% | 0% | 19% | 6% | 20% | 0% | 99.2% | 99.6% | 15% | 5% | 3% | 2% | 0% | 0% | 15% | 5% | 0% | 0%
6 | Nc1ncc(-c2ccc3nccc(-c4ccncc4)c3c2)cc1S(=O)(=O)N1CCOCC1 [GSK1627798] | 0% | 0% | 0% | 14% | 11% | 3% | 21% | 0% | 0% | 0% | 30% | 39% | 17% | 0% | 1% | 4% | 0% | 0% | 0% | 15%
7 | Cn1cc(-c2[nH]c3cc(NC(=O)[C@H](N)C4CCCCC4)cc4c3c2C=NNC4=O)cn1 | 0% | 56% | 96.2% | 67% | 89% | 68% | 3% | 95.8% | 0% | 100% | 93.7% | 21% | 88% | 0% | 2% | 87% | 25% | 85% | 91.8% | 37%
8 | CNC(=O)c1ccccc1Nc1nc(Nc2ccc(N3CCOCC3)cc2)ncc1Cl.Cl [GSK1576028] | 81% | 74% | 88% | 72% | 17% | 77% | 99.7% | 18% | 0% | 100% | 100% | 90.7% | 100% | 36% | 35% | 79% | 80% | 53% | 37% | 90.9%
9 | Cl.c1ccc(-c2ccc3c(Nc4ccc5[nH]ccc5c4)ccnc3c2)nc1 [GW440138] | 5% | 0% | 0% | 0% | 3% | 77% | 0% | 0% | 40% | 96.9% | 4% | 0% | 0% | 0% | 78% | 19% | 0% | 23% | 43% | 0%
10 | Cc1cccc(NC(=O)Nc2ccc(Oc3ncnc4ccn(C)c34)cc2)c1 | 0% | 100% | 0% | 0% | 0% | 0% | 0% | 0% | 0% | 94% | 0% | 0% | 24% | 0% | 11% | 0% | 5% | 0% | 0% | 0%
11 | O=C(NC1CCN(c2ccnc(Nc3ccc(F)cc3)n2)C1)c1cc2ccccc2s1 (stereo not shown) [GSK1379716] | 9% | 7% | 0% | 0% | 4% | 45% | 15% | 10% | 17% | 10% | 27% | 0% | 33% | 0% | 9% | 3% | 13% | 39% | 29% | 36%
12 | CCS(=O)(=O)c1ccc(OC)c(Nc2nccc(-c3c(-c4cccc(NC(=O)c5c(F)cccc5F)c4)nn4ncccc34)n2)c1 [GSK326180] | 12% | 6% | 3% | 0% | 18% | 20% | 12% | 7% | 93.2% | 20% | 30% | 0% | 56% | 0% | 83% | 27% | 10% | 2% | 18% | 0%
13 | FC(F)(F)c1ccc(/C=C/c2cncnc2Nc2ccc3[nH]c(Cc4ccccc4)nc3c2)cc1 [GW709199] | 0% | 0% | 6% | 2% | 0% | 0% | 30% | 0% | 46% | 8% | 33% | 0% | 2% | 11% | 11% | 0% | 0% | 0% | 0% | 0%
14 | COc1cc2c(cc1OCCN1CCNCC1)ncc1c3ccc(C#N)cc3[nH]c21 | 0% | 0% | 7% | 9% | 34% | 38% | 0% | 52% | 29% | 35% | 82% | 12% | 93.9% | 0% | 16% | 41% | 28% | 99.2% | 99.7% | 0%
15 | Cc1occc1-c1ncc(OC[C@@H](N)Cc2c[nH]c3ccccc23)cc1-c1ccc2[nH]nc(C)c2c1.O=C(O)C(F)(F)F [GSK682037] | 95.6% | 57% | 14% | 0% | 56% | 11% | 49% | 11% | 11% | 84% | 95.1% | 6% | 83% | 0% | 12% | 0% | 0% | 74% | 79% | 26%
16 | Cn1cc(-c2ccc3c(c2)CCN3C(=O)Cc2cccc(Cl)c2)c2c(N)ncnc21 [GSK2606590] | 9% | 14% | 0% | 14% | 21% | 2% | 4% | 23% | 1% | 27% | 6% | 19% | 12% | 100% | 15% | 0% | 58% | 0% | 40% | 31%
17 | Nc1n[nH]c2cnc(-c3ccccc3)cc12 [SB-642124] | 0% | 0% | 0% | 0% | 19% | 18% | 5% | 0% | 11% | 0% | 31% | 20% | 100% | 30% | 29% | 25% | 0% | 40% | 18% | 0%
18 | CN(C)Cc1ccc(-c2ccc3c(Nc4ccc(Oc5ccccn5)cc4)ccnc3c2)o1 [GW567148] | 0% | 0% | 0% | 0% | 22% | 4% | 0% | 0% | 0% | 1% | 8% | 4% | 0% | 0% | 95.3% | 0% | 0% | 6% | 11% | 0%
19 | Clc1ccc(-c2nn3ncccc3c2-c2ccnc(Nc3ccc4c(c3)OCCO4)n2)cc1 [GW829116] | 3% | 0% | 0% | 0% | 0% | 0% | 24% | 0% | 16% | 24% | 0% | 0% | 0% | 0% | 83% | 0% | 0% | 37% | 0% | 0%
20 | CN1CCN(CCCNc2nccc(-c3c(-c4ccc(F)cc4)nn4cc(C(F)(F)F)ccc34)n2)CC1 [GW621581] | 62% | 10% | 0% | 0% | 13% | 25% | 0% | 0% | 8% | 0% | 28% | 4% | 0% | 0% | 52% | 0% | 0% | 0% | 26% | 0%
